PubChem BioAssay (Tox21)
Inconclusive results are not listed. The source made the active and inactive calls. Unless noted, calls come from the whole dose curve; as a rule, active = well fitted curve in the direction sought with a large enough effect in the repeat runs; inconclusive = weak or mixed curves; inactive = no such curve, though single readings can be large; an effect the other way counts as inactive or inconclusive.

Experiments:
[1] = qHTS assay to identify small molecule antagonists of the thyroid receptor (TR) signaling pathway (AID 743065); note: series mostly up to about 70 µM; nearly all actives have a fitted effect of over 55% in size
How it was run: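 GH3.TRE-Luc rat pituitary cells (two TREs driving luciferase) were dosed with compound, then stimulated with 1 nM T3 (final) for 23.5 h at 37 C. ONE-Glo luminescence was the read-out, with CellTiter-Fluor fluorescence as the cytotoxicity counter-screen.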

[2] = system: thyroid hormone receptor (rat, GH3 cells); test: qHTS assay to identify small molecule agonists of the thyroid receptor (TR) signaling pathway (AID 743066; calls by dose curve)
[3] = target: Estrogen receptor (Homo sapiens) (UniProt P03372); test: qHTS assay to identify small molecule antagonists of the estrogen receptor alpha (ER-alpha) signaling pathway (AID 743069; active = well fitted curve in the direction sought with a large enough effect in the signal ratio in the repeat runs, not every such curve was filed as active; the % refers to the signal ratio)
How it was run: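 Beta-lactamase FRET fluorescence is read after 2 hr at room temperature with LiveBLAzer B/G substrate. Before that, ER-alpha-bla HEK293 cells sit 4 hr after plating, then receive compound plus 17beta-estradiol and incubate 18 hr at 37C.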

[4] = qHTS assay to identify small molecule antagonists of the estrogen receptor alpha (ER-alpha) signaling pathway - cell viability counter screen (AID 743074; calls by dose curve;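 note: HEK293 cells carrying ER-alpha-UAS-bla reporter stimulated with 17beta-estradiol; nearly all actives have a fitted effect of over 45% in size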)
[5] = target: Estrogen receptor (Homo sapiens) (UniProt P03372); test: qHTS assay to identify small molecule agonists of the estrogen receptor alpha (ER-alpha) signaling pathway (AID 743075; calls by dose curve;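 note: HEK293 GripTite cells with ER-alpha and UAS-driven beta-lactamase reporter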)
[6] = target: Estrogen receptor (Homo sapiens) (UniProt P03372); test: qHTS assay to identify small molecule agonists of the estrogen receptor alpha (ER-alpha) signaling pathway using the BG1 cell line (AID 743079); note: nearly all actives have a fitted effect of over 20% in size
[7] = qHTS assay to identify small molecule antagonists of the estrogen receptor alpha (ER-alpha) signaling pathway using the BG1 cell line (AID 743080; calls by dose curve;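 note: BG1 cells stimulated with 17beta-estradiol alongside compound; series mostly up to about 70 µM; nearly all actives have a fitted effect of over 25% in size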)
How it was run: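 BG1-Luc-4E2 cells (endogenous full-length ER-alpha, 4xERE luciferase) hormone-starved 5 days in charcoal-stripped FBS, plated 4,000/well for 24 h, then compound plus 17beta-estradiol for 21.5 h at 37 C; ONE-Glo luminescence read.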

[8] = qHTS assay to identify small molecule antagonists of the estrogen receptor alpha (ER-alpha) signaling pathway using the BG1 cell line - cell viability counter screen (AID 743081);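 note: compound given together with 17beta-estradiol as the ER stimulus; series mostly up to about 70 µM; nearly all actives have a fitted effect of over 45% in size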
Aromatase (Homo sapiens) = Aromatase (Homo sapiens) (UniProt P11511); test: qHTS assay to identify aromatase inhibitors (AID 743083); note: series mostly up to about 70 µM; nearly all actives have a fitted effect of over 55% in size
[9] = qHTS assay to identify aromatase inhibitors - cell viability counter screen (AID 743084);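 note: cells stimulated with testosterone during compound exposure; nearly all actives have a fitted effect of over 55% in size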
[10] = target: Aryl hydrocarbon receptor (Homo sapiens) (UniProt P35869); test: qHTS assay to identify small molecule that activate the aryl hydrocarbon receptor (AhR) signaling pathway (AID 743085);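 note: HG2L7.5c1 human HepG2 liver cells with stably integrated DRE-driven firefly reporter; series mostly up to about 70 µM; nearly all actives have a fitted effect of over 15% in size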
How it was run: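 Steps: seed HepG2-AhR-luc cells; allow 5 h at 37C; pin-transfer test compound or vehicle; incubate 24 h at 37C; add viability dye (30 min, 37C) and read fluorescence; add luciferase substrate (30 min, RT) and read luminescence.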

[11] = qHTS assay to identify small molecule that activate the aryl hydrocarbon receptor (AhR) signaling pathway - cell viability counter screen (AID 743086);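 note: HepG2 liver cells carrying the AhR DRE luciferase reporter; series mostly up to about 70 µM; nearly all actives have a fitted effect of over 45% in size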
How it was run: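 HepG2-AhR-luc (HG2L7.5c1) cells, 4000/well, treated 24 h at 37 C with compound; viability measured as CellTiter-Fluor fluorescence after 30 min in the same wells as the luciferase read.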

[12] = target: Peroxisome proliferator-activated receptor gamma (Homo sapiens) (UniProt P37231); test: qHTS assay to identify small molecule agonists of the peroxisome proliferator-activated receptor gamma (PPARg) signaling pathway (AID 743094; active = well fitted activation curve with a large enough effect in the signal ratio in the repeat runs, not every such curve was filed as active; the % refers to the signal ratio)
How it was run: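 HEK293H PPARg-bla cells, 5 h settle at 37C/5% CO2; compound (DMSO) 17 h, 37C; B/G FRET substrate 1 h RT; fluorescence intensity read-out. qHTS format.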

[13] = qHTS assay for small molecule agonists of the antioxidant response element (ARE) signaling pathway (AID 743202; active = well fitted activation curve with a large enough effect in the signal ratio in the repeat runs, not every such curve was filed as active; the % refers to the signal ratio)
How it was run: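 HepG2 ARE-bla reporter line, 2,000 cells/well; 5 h preincubation 37 C/5% CO2; compound (DMSO) 16 h 37 C; B/G FRET substrate 2 h RT; fluorescence intensity.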

[14] = qHTS assay for small molecule agonists of the antioxidant response element (ARE) signaling pathway - cell viability counter screen (AID 743203; calls by dose curve; note: nearly all actives have a fitted effect of over 55% in size)
How it was run: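 Luminescence read-out (CellTiter-Glo, 30 min at room temperature) measured cell viability in the same wells as the ARE beta-lactamase reporter. HepG2 ARE-bla cells were treated with compounds for 16 hrs at 37C/5% CO2.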

[15] = qHTS assay for small molecule activators of the heat shock response signaling pathway - cell viability counter screen (AID 743209); note: nearly all actives have a fitted effect of over 50% in size
How it was run: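 HSE-bla HeLa; 1500 cells/well; overnight 37 C, 5% CO2; compound 5 h 37 C; LiveBLAzer B/G substrate 2.5 h RT; CellTiter-Glo 30 min RT; luminescence.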

[16] = target: Peroxisome proliferator-activated receptor gamma (Homo sapiens) (UniProt P37231); test: qHTS assay to identify small molecule antagonists of the peroxisome proliferator-activated receptor gamma (PPARg) signaling pathway (AID 743191; calls by dose curve; note: series mostly up to about 63 µM; nearly all actives have a fitted effect of over 30% in size)
How it was run: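 GeneBLAzer PPARg UAS-bla HEK293H cells, 5 h post-plating, exposed to compounds 17 h at 37C. LiveBLAzer B/G FRET substrate added for 1 h at room temperature; beta-lactamase reporter read by fluorescence intensity.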

[17] = qHTS assay to identify small molecule antagonists of the peroxisome proliferator-activated receptor gamma (PPARg) signaling pathway - cell viability counter screen (AID 743194); note: nearly all actives have a fitted effect of over 55% in size
How it was run: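 Cytotoxicity counter screen in PPARg-bla HEK293H cells, same wells as reporter assay. Compounds plus 50 nM rosiglitazone (final) for 17 h at 37 C, then viability read by CellTiter-Glo luminescence.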

[18] = qHTS assay for small molecule activators of the heat shock response signaling pathway (AID 743210; active = well fitted activation curve with a large enough effect in the signal ratio in the repeat runs, with a control signal flat, not every such curve was filed as active; the % refers to the signal ratio;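 note: HeLa cells with beta-lactamase reporter driven by heat shock elements; series mostly up to about 63 µM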)
How it was run: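 Beta-lactamase reporter read-out: FRET substrate fluorescence after 2.5 h at RT, following 5 h compound treatment at 37 C of HeLa cells carrying HSE-driven bla reporter; quantitative HTS format.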

[19] = qHTS assay to identify small molecule antagonists of the thyroid receptor (TR) signaling pathway - cell viability counter screen (AID 743064); note: nearly all actives have a fitted effect of over 50% in size
How it was run: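 Plate GH3.TRE-Luc cells; incubate 4 h at 37 °C; add compound, then T3 to 1 nM final; incubate 23.5 h; add CellTiter-Fluor; incubate 30 min at 37 °C, 5% CO2; read fluorescence.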

Measured: Potency

Estrogen receptor (Homo sapiens), sequence (P03372 whole entry, looked up): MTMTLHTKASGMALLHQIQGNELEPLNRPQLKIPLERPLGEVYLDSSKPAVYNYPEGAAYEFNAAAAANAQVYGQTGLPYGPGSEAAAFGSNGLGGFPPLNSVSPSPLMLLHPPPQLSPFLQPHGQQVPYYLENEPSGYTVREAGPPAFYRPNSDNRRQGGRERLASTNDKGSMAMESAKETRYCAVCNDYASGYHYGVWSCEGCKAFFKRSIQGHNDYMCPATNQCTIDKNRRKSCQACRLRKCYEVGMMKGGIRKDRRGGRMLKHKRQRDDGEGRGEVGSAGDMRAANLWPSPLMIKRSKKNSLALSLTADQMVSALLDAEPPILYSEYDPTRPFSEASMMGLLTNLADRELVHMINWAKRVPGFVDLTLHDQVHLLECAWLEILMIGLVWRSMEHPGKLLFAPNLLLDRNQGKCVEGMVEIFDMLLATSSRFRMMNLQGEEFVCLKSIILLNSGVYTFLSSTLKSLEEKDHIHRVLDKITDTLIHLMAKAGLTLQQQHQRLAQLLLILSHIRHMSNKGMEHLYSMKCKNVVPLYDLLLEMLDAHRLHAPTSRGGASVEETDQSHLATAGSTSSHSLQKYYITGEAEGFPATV
Aromatase (Homo sapiens), sequence (P11511 whole entry, looked up): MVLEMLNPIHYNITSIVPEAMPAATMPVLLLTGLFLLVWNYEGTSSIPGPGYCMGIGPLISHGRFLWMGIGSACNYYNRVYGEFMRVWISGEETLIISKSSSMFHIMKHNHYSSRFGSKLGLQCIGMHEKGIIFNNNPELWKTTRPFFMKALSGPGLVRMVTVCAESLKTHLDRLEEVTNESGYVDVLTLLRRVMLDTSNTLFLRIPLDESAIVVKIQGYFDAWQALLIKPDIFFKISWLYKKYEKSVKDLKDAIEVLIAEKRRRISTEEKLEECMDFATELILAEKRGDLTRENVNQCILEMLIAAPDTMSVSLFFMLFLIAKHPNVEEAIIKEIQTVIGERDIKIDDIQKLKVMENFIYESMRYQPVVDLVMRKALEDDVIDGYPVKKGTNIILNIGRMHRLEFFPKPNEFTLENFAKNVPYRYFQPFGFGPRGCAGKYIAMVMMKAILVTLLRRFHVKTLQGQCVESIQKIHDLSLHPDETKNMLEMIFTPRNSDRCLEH
Aryl hydrocarbon receptor (Homo sapiens), sequence (P35869 whole entry, looked up): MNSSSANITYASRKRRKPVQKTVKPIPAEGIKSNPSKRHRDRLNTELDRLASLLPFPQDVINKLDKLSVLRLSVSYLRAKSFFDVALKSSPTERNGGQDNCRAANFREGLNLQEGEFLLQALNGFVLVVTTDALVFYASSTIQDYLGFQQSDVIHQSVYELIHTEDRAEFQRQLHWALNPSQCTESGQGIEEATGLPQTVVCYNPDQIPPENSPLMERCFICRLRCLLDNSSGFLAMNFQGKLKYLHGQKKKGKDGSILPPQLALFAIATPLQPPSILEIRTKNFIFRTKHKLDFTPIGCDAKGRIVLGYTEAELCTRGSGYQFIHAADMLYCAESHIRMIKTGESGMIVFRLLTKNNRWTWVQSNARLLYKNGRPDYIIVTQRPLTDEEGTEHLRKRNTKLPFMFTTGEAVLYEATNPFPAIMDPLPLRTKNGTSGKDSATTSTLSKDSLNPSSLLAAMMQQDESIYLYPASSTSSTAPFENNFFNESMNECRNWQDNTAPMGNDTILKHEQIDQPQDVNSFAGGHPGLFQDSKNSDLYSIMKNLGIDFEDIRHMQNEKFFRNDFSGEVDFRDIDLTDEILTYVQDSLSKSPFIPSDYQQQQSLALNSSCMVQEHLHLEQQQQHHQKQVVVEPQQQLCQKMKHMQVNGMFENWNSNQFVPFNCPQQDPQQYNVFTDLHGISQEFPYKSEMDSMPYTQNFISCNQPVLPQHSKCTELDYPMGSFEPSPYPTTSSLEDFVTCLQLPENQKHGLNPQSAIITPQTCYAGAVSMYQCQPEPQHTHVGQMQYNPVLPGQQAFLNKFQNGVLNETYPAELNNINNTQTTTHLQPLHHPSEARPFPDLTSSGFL
Peroxisome proliferator-activated receptor gamma (Homo sapiens), sequence (P37231 whole entry, looked up): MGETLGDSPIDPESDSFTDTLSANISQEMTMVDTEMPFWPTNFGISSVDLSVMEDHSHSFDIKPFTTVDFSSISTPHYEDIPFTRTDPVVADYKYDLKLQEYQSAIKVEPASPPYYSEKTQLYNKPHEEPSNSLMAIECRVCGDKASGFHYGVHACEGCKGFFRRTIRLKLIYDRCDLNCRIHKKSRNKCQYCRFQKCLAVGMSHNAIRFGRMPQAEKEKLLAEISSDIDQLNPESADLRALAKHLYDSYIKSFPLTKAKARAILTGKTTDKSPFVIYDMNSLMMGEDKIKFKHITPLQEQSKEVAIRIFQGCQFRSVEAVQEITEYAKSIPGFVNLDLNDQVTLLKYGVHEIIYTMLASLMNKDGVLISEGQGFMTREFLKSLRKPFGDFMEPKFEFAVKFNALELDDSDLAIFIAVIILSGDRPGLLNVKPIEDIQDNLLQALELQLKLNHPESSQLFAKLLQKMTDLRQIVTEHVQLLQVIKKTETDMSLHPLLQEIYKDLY

NS(=O)(=O)c1ccc(C(=O)O)cc1
not listed: [16] | [17] | [18] | [19]
inactive: all other assays above

COc1cc(C(=O)N2CCCCCCC2)cc(OC)c1OC
not listed: [19]
inactive: all other assays above

CC(=O)CC(C)C
inactive: [19] | [1] | [2] | [4] | [9] | [11] | [16] | [17] | [13] | [15]

CN(C)CCCNCCCN(C)C
not listed: [17] | [19]
inactive: all other assays above

COc1ccc2c(c1)c(CC(=O)OCC(=O)O)c(C)n2C(=O)c1ccc(Cl)cc1
not listed: [3] | [5] | [6] | [7] | [8] | [16] | [17]
inactive: all other assays above

CC(=O)N(CC(O)CO)c1c(I)c(C(=O)NCCO)c(I)c(C(=O)NCC(O)CO)c1I (stereo not drawn)
not listed: [3] | [4] | [5] | [6] | [7] | [13] | [14]
inactive: all other assays above

CC(=O)CC(C)(C)C1CCCCC1
not listed: [19]
inactive: all other assays above

NC(CSCC(=O)O)C(=O)O (stereo not drawn)
not listed: [1] | [14] | [16]
inactive: all other assays above

CC(C)NCC(O)c1ccc(NS(C)(=O)=O)cc1 (stereo not drawn)
inactive: [19] | [1] | [2] | [4] | [8] | [11] | [17] | [13] | [14] | [15] | [18]

Nc1c[n+](N2CCOCC2)no1
not listed: [1] | [4] | [7] | [12] | [16]
inactive: all other assays above

N[C@H](C(=O)O)c1ccc(O)cc1
not listed: [1] | [2] | [15]
inactive: all other assays above

NCCc1cnc[nH]1
inactive: [19] | [1] | [2] | [4] | [8] | Aromatase (Homo sapiens) | [9] | [11] | [17] | [13] | [18]

CCn1ccnc1CC1COc2ccccc2O1 (stereo not drawn)
not listed: [19]
inactive: all other assays above
